The text below walks through data of PubChem BioAssay (Tox21).

Test [1] is described as follows: qHTS assay to identify small molecule antagonists of the estrogen receptor alpha (ER-alpha) signaling pathway using the BG1 cell line in the presence of 0.1 nM 17-beta-estradiol - cell viability counter screen (AID 1259241). Note: nearly all actives have a fitted effect of over 40% in size. Note: potency is the fitted concentration of half-maximal effect. In short, it runs like this:
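Following 5 days in phenol red-free medium with charcoal-stripped serum, VM7Luc4E2 cells received test compounds alongside 0.1 nM 17beta-estradiol (final) at 37C for 22 hr. Live cells were then quantified via protease-substrate fluorescence.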
For orientation: qHTS replaces the single test concentration by a dilution series.

Test [2] is described as follows: qHTS assay to identify small molecule antagonists of the androgen receptor (AR) signaling pathway using the MDA cell line in the presence of 0.5 nM R1881 - cell viability counter screen (AID 1259242). Note: nearly all actives have a fitted effect of over 45% in size. Note: potency is the fitted concentration of half-maximal effect. In short, it runs like this: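 Viability of MDA-kb2 cells was multiplexed with the luciferase AR readout; after 16 hr with compounds and R1881 at 0.5 nM final, CellTiter-Fluor fluorescence was recorded.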

In test [3] the target is Estrogen receptor (Homo sapiens) (UniProt P03372). Kind of test: qHTS assay to identify small molecule antagonists of the estrogen receptor alpha (ER-alpha) signaling pathway using the BG1 cell line in the presence of 0.1 nM 17-beta-estradiol (AID 1259244). Note: nearly all actives have a fitted effect of over 50% in size. Note: potency is the fitted concentration of half-maximal effect. A digest of the protocol:
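Estradiol at 0.1 nM (final) stimulates the endogenous ER-alpha of VM7Luc4E2 cells carrying an ERE-driven luciferase; compounds are co-incubated 22 h at 37C and luciferase output quantified by luminescence.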

Test [4] can be described thus: qHTS assay to identify small molecule HDAC inhibitors (AID 1259364). Note: potency is the fitted concentration of half-maximal effect.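 Note: wild-type HCT-116 cells with endogenous class I/II HDAC activity; nearly all actives have a fitted effect of over 45% in size.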 In short, it runs like this:
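Read-out: luminescence of HDAC-Glo I/II reagent, 30 min RT, reflecting class I/II deacetylase activity in whole HCT-116 cells pre-exposed 2 h to DMSO-dissolved compounds.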

The nature of test [5]: qHTS assay to identify small molecule HDAC inhibitors - cell viability counter screen (AID 1259365). Note: nearly all actives have a fitted effect of over 50% in size. Note: potency is the fitted concentration of half-maximal effect. In short, it runs like this: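 HCT-116 wild-type, overnight attachment; 2hr drug exposure, 37C; CellTiter-Glo luminescent ATP readout after 30min RT.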
Test [6] is described as follows: qHTS assay to identify small molecule agonists of the sonic hedgehog signaling (Shh) pathway - cell viability counter screen (AID 1259366). Note: nearly all actives have a fitted effect of over 50% in size. Note: potency is the fitted concentration of half-maximal effect. A digest of the protocol: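 Compounds in DMSO were pin-transferred onto 3T3 Gli1-Luc cells that had settled 4hr; plates then stood 24hr at 37C and 5% CO2. One hour before the end, CellTiter-Fluor was added and fluorescence recorded.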

Test [7] in a line: qHTS assay to identify small molecule antagonists of the sonic hedgehog signaling (Shh) pathway - cell viability counter screen (AID 1259367). Note: nearly all actives have a fitted effect of over 55% in size. Note: potency is the fitted concentration of half-maximal effect. In short, it runs like this:
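Cells: 3T3 Gli1-Luc, 2,000/well, 4 hr pre-incubation. Compounds in DMSO, then conditioned medium. Incubation 24 hr, 37C, 5% CO2. CellTiter-Fluor at 23 hr, 1 hr, fluorescence.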

A short description of test [8]: qHTS assay to identify small molecule phospholipidosis (PLD) inducers (AID 1259344; active = well fitted curve in the direction sought with a large enough effect; an effect the other way counts as inactive or inconclusive). A digest of the protocol:
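Phospholipidosis is scored by imaging LipidTOX-stained pits in HepG2 cells exposed to compound for 24 h at 37 C; pit counts and integrated intensities per well and per cell serve as outputs.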

Test [9] is described as follows: qHTS assay to identify small molecule agonists of the sonic hedgehog signaling (Shh) pathway (AID 1259368; calls by dose curve; note: nearly all actives have a fitted effect of over 15% in size; note: potency is the fitted concentration of half-maximal effect). In short, it runs like this: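 A Gli1 transcriptional response element controlled firefly luciferase in 3T3Gli1-Luc cells. Compounds and a positive control were added 4 hr after plating, and cells were incubated a further 24 hr at 37 C before luminescence detection.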

Records with an inconclusive call do not appear. Calls of active or inactive are those of the source. Unless noted, calls come from the whole dose curve; as a rule, active = well fitted curve in the direction sought with a large enough effect in the repeat runs; inconclusive = weak or mixed curves; inactive = no such curve, though single readings can be large; an effect the other way counts as inactive or inconclusive.

Estrogen receptor (Homo sapiens), sequence (P03372 whole entry, looked up): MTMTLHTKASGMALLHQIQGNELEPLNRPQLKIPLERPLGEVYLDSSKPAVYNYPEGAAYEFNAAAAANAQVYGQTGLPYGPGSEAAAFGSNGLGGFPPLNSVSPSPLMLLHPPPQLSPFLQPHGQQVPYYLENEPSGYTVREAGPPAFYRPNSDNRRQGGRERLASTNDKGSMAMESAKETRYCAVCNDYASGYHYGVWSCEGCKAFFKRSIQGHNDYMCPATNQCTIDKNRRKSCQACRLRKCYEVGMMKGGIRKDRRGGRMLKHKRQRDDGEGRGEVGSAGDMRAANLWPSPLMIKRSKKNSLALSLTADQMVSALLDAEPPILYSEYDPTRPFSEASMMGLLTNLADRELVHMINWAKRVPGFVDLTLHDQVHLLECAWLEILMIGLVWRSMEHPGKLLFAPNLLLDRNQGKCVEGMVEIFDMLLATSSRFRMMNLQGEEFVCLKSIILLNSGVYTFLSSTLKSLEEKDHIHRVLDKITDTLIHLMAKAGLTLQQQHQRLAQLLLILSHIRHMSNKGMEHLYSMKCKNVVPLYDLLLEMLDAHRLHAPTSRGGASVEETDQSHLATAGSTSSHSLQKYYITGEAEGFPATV

On to `CCOP(=S)(OCC)SCCS(=O)(=O)CC`, for which the Potency result in [1], in test [2], in test [3], in [4] and in [5] was “inactive” each time.

Consider `CC(C)OS(C)(=O)=O`, for which the Potency result in test [1], in test [2], in test [3], in [4], in [5] and in test [6] was “inactive” each time. Moreover, in [7], the Potency entry was “inactive”.

With `CC[C@H](C)[C@H]1O[C@]2(C=C[C@@H]1C)C[C@@H]1C[C@@H](C/C=C(\C)[C@@H](O[C@H]3C[C@H](OC)[C@@H](O[C@H]4C[C@H](OC)[C@@H](O)[C@H](C)O4)[C@H](C)O3)[C@@H](C)/C=C/C=C3\CO[C@@H]4[C@H](O)C(C)=C[C@@H](C(=O)O1)[C@]34O)O2`, the Potency is 32.2 µM (active) in [1], 36.1 µM (active) in test [2], 22.8 µM (active) in test [3] and 36.1 µM (active) in test [6]. Also, the Potency result in test [8], in [4], in [5] and in test [9] was “inactive” in each case.

Regarding `N#CCc1ccc(Cl)cc1`, the Potency result in test [1], in [2], in test [3], in [4], in [5] and in test [6] was “inactive” in each case. The Potency entry in test [7] and in test [9] was “inactive” in each case.

With `ClCc1ccccc1CCl`, the Potency entry in test [1], in test [2], in test [3], in test [4], in test [5] and in test [6] was “inactive” throughout. Further, the Potency entry in [7] and in [9] was “inactive” each time.

For the molecule `Clc1ccc(-c2ccc(Cl)c(Cl)c2Cl)c(Cl)c1Cl`, the Potency entry in test [1], in test [2], in [3], in test [4], in test [5] and in test [6] was “inactive” each time. For the same molecule, the Potency result in test [7] and in test [9] was “inactive” in each case.

Turning to `ClC(Cl)=C(c1ccc(Cl)cc1)c1ccc(Cl)cc1`, the Potency result in test [1], in test [2], in [3], in [4], in test [5] and in [6] was “inactive” in each case. For the same molecule, the Potency result in [7] and in test [9] was “inactive” in each case.

`CC(C)OC(=O)C(O)(c1ccc(Cl)cc1)c1ccc(Cl)cc1`: the Potency result in test [1], in [2], in [3], in test [4], in test [5] and in test [6] was “inactive” throughout. Further, the Potency entry in test [7] and in test [9] was “inactive” each time.

As to `Fc1ccc(Oc2ccnc3cc(Cl)cc(Cl)c23)cc1`, the Potency result in test [1], in test [2], in test [3], in [4], in test [5] and in test [6] was “inactive” throughout. The Potency entry in test [7] and in [9] was “inactive” in each case.

Take `CCCCCCCCCCBr`: the Potency entry in test [1], in test [2], in test [3], in [4], in test [5] and in test [6] was “inactive” throughout. Also, the Potency entry in test [7] and in [9] was “inactive” in each case.

As to `Cc1ccc(OP(=O)(Oc2ccccc2)Oc2ccccc2)cc1`, the Potency entry in test [1], in test [2], in test [3], in test [4], in test [5] and in [6] was “inactive” in each case. The Potency result in test [7] and in [9] was “inactive” in each case.

Regarding `CC(C)CCCCCOC(=O)c1ccccc1C(=O)OCCCCCC(C)C`, the Potency result in test [1], in [2], in test [3], in test [4], in [5] and in test [6] was “inactive” throughout. Also, the Potency result in [7] and in test [9] was “inactive” in each case.

For the molecule `CCN(CC)C(=S)[S-].CCN(CC)C(=S)[S-].[Zn+2]`, the Potency is 1.92 µM (active) in [1]; 1.08 µM (active) in test [3]; 34.1 µM (active) in [4]; 1.21 µM (active) in [6]; 1.08 µM (active) in test [7]. Besides, the Potency entry in [2], in test [5] and in [9] was “inactive” each time.

Turning to `Cc1cc(Cl)ccc1O[C@H](C)C(=O)O`, the Potency entry in test [1], in test [2], in test [3], in test [4], in test [5] and in test [6] was “inactive” in each case. Besides, the Potency result in test [7] and in test [9] was “inactive” throughout.

As to `Cc1cc(C(F)(C(F)(F)F)C(F)(F)F)ccc1NC(=O)c1cccc(I)c1C(=O)NC(C)(C)CS(C)(=O)=O`, the Potency entry in [1], in test [2], in [3], in test [4], in test [5] and in [6] was “inactive” throughout. Also, the Potency entry in test [7] is “inactive”. Further, the Potency in test [9] was 13.8 µM (active).

For `CCCCCCCCCCCCCN1CC(C)OC(C)C1` (centres undefined), the Potency entry in test [1], in [2], in test [3], in test [4], in test [5] and in test [6] was “inactive” in each case. In addition, the Potency entry in test [7] and in test [9] was “inactive” in each case.

For the molecule `CC(C)OC(=S)S`, the Potency entry in [1], in test [2], in test [3], in test [4] and in [5] was “inactive” in each case. The Potency in [6] was 30.6 µM (active); in [7], 61.1 µM (active).

Take `C[C@H]1CC[C@@H]2[C@@H](C)[C@H]3[C@H](C[C@H]4[C@@H]5CC=C6CC(O[C@@H]7O[C@H](CO)[C@H](O)[C@H](O[C@@H]8O[C@H](CO)[C@@H](O)[C@H](O)[C@H]8O)[C@H]7O[C@H]7O[C@@H](C)[C@H](O)[C@@H](O)[C@H]7O)CC[C@]6(C)[C@H]5CC[C@]34C)N2C1` (some centres undefined): the Potency entry in [1], in test [3], in test [8], in test [4], in [7] and in [9] was “inactive” each time. Further, the Potency in test [2] is 25.1 µM (active); in test [5], 28.2 µM (active).
